Assay [1] has as its system Zika virus NS2B-NS3 protease (linked construct). Put plainly: Primary screen NINDS Rhodamine qHTS for Zika virus inhibitors (AID 1347160). Further: nearly all actives have a fitted effect of over 55% in size. Further: potency means the concentration at half of the fitted maximal effect. A digest of the protocol:
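Purified NS2B-NS3 protease with the NS2B hydrophilic domain joined by a flexible linker (25 nM) in 10 mM Tris-HCl pH 8.0, 0.01% Tween 20, preincubated 15 min at RT with compound; Rhodamine110 peptide substrate 1.5 µM; fluorescence change over 15 min; 4-parameter Hill fit.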
(In qHTS, concentration-response curves come from the screen itself.)

Assay [2] deals with Calcium and integrin-binding protein 1 (Homo sapiens) (UniProt Q99828). In words: Primary qHTS for Identification of Calcium Integrin Binding Protein 1 (CIB1) Competitor (AID 1508620).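 Further: GST tagged CIB1 binding a fluorescein labelled alphaIIb integrin peptide tracer; top concentration of the series differs between compounds; on the % scale 0 is the no-effect control and ±100 the full control effect.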 A digest of the protocol: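 Fluorescence polarization competition: CIB1-GST (1 uM final) preincubated with compound 15 min at room temperature, then FITC-labeled alphaIIb peptide (100 nM final) added for another 15 min. Polarization read at Ex 480/Em 540.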

Assay [3] can be described thus: Primary qHTS for inhibitors of nuclear receptor binding SET domain protein 2 (NSD2) in an isogenic RCH-ACV NSD2 p.E1099K mutant (9B) (AID 1645876). Further: nearly all actives have a fitted effect of over 70% in size. Further: potency means the concentration at half of the fitted maximal effect.
The target of assay [4] is Glutathione peroxidase 1 (Homo sapiens) (UniProt P07203). In words: Primary qHTS Assay for Inhibitors of Recombinant Selenoprotein Glutathione Peroxidase 1 (GPX1) (AID 1845191). Further: nearly all actives have a fitted effect of over 65% in size. A digest of the protocol: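 Recombinant GPX1 (10 nM final) was preincubated with compound for 30 min at room temperature, then reacted with 1 mM GSH, 0.5 mM CHP, 0.5 mM NADPH and 100 nM glutathione reductase; NADPH fluorescence (340/450 nm) was read at 0 and 15 min.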

Assay [5] deals with Phospholipid hydroperoxide glutathione peroxidase GPX4 (Homo sapiens) (UniProt P36969). Put plainly: Primary qHTS Assay for Inhibitors of Recombinant Selenoprotein Glutathione Peroxidase 4 (GPX4) (AID 1845192). Further: nearly all actives have a fitted effect of over 65% in size. A digest of the protocol: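 GR-coupled readout: 100 nM GR, 1 mM GSH, 0.5 mM NADPH; NADPH fluorescence (ex 340/em 450 nm) read at t=0 and after 15 min RT. GPX4 200 nM, preincubated 30 min with compound; substrate 0.5 mM CHP.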

Assay [6] deals with Luciferin 4-monooxygenase (Photinus pyralis) (UniProt P08659). In words: Primary firefly luciferase (FLuc) qHTS assay for identification of artifact compounds. (AID 1845220). Further: nearly all actives have a fitted effect of over 60% in size. To be noted: outcome: dose series up to 54.1 µM unless noted. A digest of the protocol: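 In this counter-screen for luciferase artifacts, test compounds met substrate (10 uM each luciferin and ATP) before 10 nM enzyme started the reaction. Light output was measured 5 min later.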

Assay [7] in a line: Primary fluorescence-based thiol-reactive (MSTI) qHTS assay for identification of artifact compounds. (AID 1845221).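 Further: thiol-reactive compounds lower the probe fluorescence signal; nearly all actives have a fitted effect of over 65% in size.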 A digest of the protocol:
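One-hour, room-temperature, dark incubation of compound with 4 uM MSTI in PBS (pH 7.4, 2% DMSO) precedes a fluorescence read at 525 nm excitation, 598 nm emission; Hill-equation fitting yields concentration-response values.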

Assay [8] concerns Nanoluciferase (engineered Oplophorus gracilirostris luciferase). Put plainly: Primary Nanoluciferase (NLuc) qHTS assay for identification of artifact compounds. (AID 1845222). Further: potency means the concentration at half of the fitted maximal effect. A digest of the protocol: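 Using secreted nanoluciferase in S16 culture medium (0.22 um filtered, 1:55 dilution), compounds were preincubated 15 min at RT. Signal was generated with Nano-Glo reagent (1:100) over 5 min.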

The next assay deals with CRL-7250. Put plainly: Cytotoxic Profiling of Annotated Libraries Using Quantitative High-Throughput Screening (AID 1296008). Further: nearly all actives have a fitted effect of over 60% in size. Further: potency means the concentration at half of the fitted maximal effect. On max response: on the % scale 0 is the no-effect control and ±100 the full control effect. To be noted: Five cell lines viability, CellTiter-Glo ATP luminescence, 48-72 h; max response: stronger effect = lower value. A digest of the protocol: (§1)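 Compounds were pin-transferred onto cells and incubated 48 or 72 hr at 37 degree Celsius, 95% humidity. CellTiter-Glo was added, plates sat 10 min at room temperature, then ATP-coupled luminescence was imaged as the viability read-out.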

For a further assay, the system named is HEK293. The description is as above. Conditions: Five cell lines viability, CellTiter-Glo ATP luminescence, 48-72 h; max response: stronger effect = lower value. A digest of the protocol: as §1
A general note: In ATP-based viability assays light output follows the ATP content of the culture.

Another assay has as its system HaCat. Described as above. Conditions: Five cell lines viability, CellTiter-Glo ATP luminescence, 48-72 h; max response: stronger effect = lower value. A digest of the protocol: as §1
In the next assay the test system is Es-2. Put plainly: Primary qHTS to identify gynecologic anti-cancer compounds using libraries of approved drugs and bioactive compounds (AID 1345084). Further: nearly all actives have a fitted effect of over 55% in size. Further: potency means the concentration at half of the fitted maximal effect. To be noted: Gynecologic cancer cell panel viability, ATPlite luminescence, 48 h; series mostly up to 57.5 µM. A digest of the protocol:
(§2)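 In this quantitative HTS, cell killing is estimated from loss of ATP-dependent luciferase light. Cells see five compound concentrations over a 48 h exposure.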

A further assay has as its system OV90. The description is as above. To be noted: Gynecologic cancer cell panel viability, ATPlite luminescence, 48 h; series mostly up to 57.5 µM. A digest of the protocol:
as §2

In a further assay the test system is Tov-21-G. The assay is described as above. To be noted: Gynecologic cancer cell panel viability, ATPlite luminescence, 48 h; series mostly up to 57.5 µM. A digest of the protocol: as §2
The next assay relates to Tov112D. The assay is described as above. Conditions: Gynecologic cancer cell panel viability, ATPlite luminescence, 48 h; series mostly up to 57.5 µM. A digest of the protocol:
as §2

For another assay, the system named is C33A. Described as above. To be noted: Gynecologic cancer cell panel viability, ATPlite luminescence, 48 h; series mostly up to 57.5 µM. A digest of the protocol: as §2
In another assay the test system is CASKI. The assay is described as above. Conditions: Gynecologic cancer cell panel viability, ATPlite luminescence, 48 h; series mostly up to 57.5 µM. A digest of the protocol:
as §2

In a further assay the test system is PA-1. The assay is described as above. Conditions: Gynecologic cancer cell panel viability, ATPlite luminescence, 48 h; series mostly up to 57.5 µM. A digest of the protocol: as §2
For a further assay, the system named is NIH3T3. Put plainly: Cytotoxic Profiling of Annotated Libraries Using Quantitative High-Throughput Screening (AID 1296008). Further: nearly all actives have a fitted effect of over 60% in size. Further: potency means the concentration at half of the fitted maximal effect. On max response: on the % scale 0 is the no-effect control and ±100 the full control effect. To be noted: Five cell lines viability, CellTiter-Glo ATP luminescence, 48-72 h; max response: stronger effect = lower value. A digest of the protocol: as §1
Another assay relates to Hek293T. In words: Primary qHTS to identify gynecologic anti-cancer compounds using libraries of approved drugs and bioactive compounds (AID 1345084). Further: nearly all actives have a fitted effect of over 55% in size. Further: potency means the concentration at half of the fitted maximal effect. To be noted: Gynecologic cancer cell panel viability, ATPlite luminescence, 48 h, control line for the selectivity index; series mostly up to 57.5 µM. A digest of the protocol: as §2

“And” between values parts separate entries of the source, which are not always exact repeats. Equal entries are not always repeated. A number with no mark means an inactive call. Results filed as inconclusive are left out. The source made the active and inactive calls. The call rests on the fitted dose curve; in most records, active means well fitted curve in the direction sought with a large enough effect; inconclusive means small, poorly fitted or top-dose-only effect, or another doubt; inactive means no such curve, though single readings can be large; an effect the other way counts as inactive or inconclusive.

Calcium and integrin-binding protein 1 (Homo sapiens), sequence (Q99828 whole entry, looked up): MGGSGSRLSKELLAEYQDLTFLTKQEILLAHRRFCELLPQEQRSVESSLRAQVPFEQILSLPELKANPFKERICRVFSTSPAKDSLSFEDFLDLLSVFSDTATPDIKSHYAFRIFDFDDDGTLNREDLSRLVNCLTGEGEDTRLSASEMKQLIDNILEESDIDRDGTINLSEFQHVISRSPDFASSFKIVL
Glutathione peroxidase 1 (Homo sapiens), sequence (P07203 whole entry, looked up): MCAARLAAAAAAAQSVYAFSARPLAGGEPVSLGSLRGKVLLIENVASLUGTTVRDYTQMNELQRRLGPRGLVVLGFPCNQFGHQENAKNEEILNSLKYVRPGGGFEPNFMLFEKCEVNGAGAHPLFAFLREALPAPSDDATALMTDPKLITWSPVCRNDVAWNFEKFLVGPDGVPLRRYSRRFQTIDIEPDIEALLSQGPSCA
Phospholipid hydroperoxide glutathione peroxidase GPX4 (Homo sapiens), sequence (P36969 whole entry, looked up): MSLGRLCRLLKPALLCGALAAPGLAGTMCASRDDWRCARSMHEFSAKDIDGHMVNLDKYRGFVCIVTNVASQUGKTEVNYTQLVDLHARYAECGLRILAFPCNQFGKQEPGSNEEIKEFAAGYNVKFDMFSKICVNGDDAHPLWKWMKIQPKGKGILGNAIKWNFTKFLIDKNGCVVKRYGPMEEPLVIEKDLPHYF

`CCc1nn(C)c(C(=O)NCc2ccc(Oc3ccc(C)cc3)cc2)c1Cl`: the Potency entry in [1], in assay [2], in assay [4], in assay [5], in [7] and in assay [8] was “inactive” each time. Also, the Potency result in the assay with Es-2, in the assay with Tov-21-G and with Tov112D was “inactive” in each case. Further, the Potency in [3] is 817 nM (active); with CRL-7250 it was 6.5 nM (active); in the assay on HEK293 it was 7.3 nM (active); in the assay with OV90, 631 nM (active). Also, the compound was classed as inactive in [6]. In addition, the max response in the assay on HaCat was 1.94%.
On to `Cc1sc2c(c1C)C(c1ccc(Cl)cc1)=N[C@@H](CC(N)=O)c1nnc(C)n1-2`, for which the Potency result (in assay [1]; in [4]; in assay [5]; in assay [7]; in assay [8]; in the assay on C33A) was “inactive” each time. Also, the Potency entry with CASKI is “inactive”. Further, the Potency in assay [3] is 64.9 nM (active) and 132 nM (active); with CRL-7250, 366 nM (active); in the assay with HEK293, 259 nM (active). In addition, the compound was called inactive in assay [6]. Also, the max response with HaCat is -29.9%.
With `C[C@H]1C/C=C/[C@H]2[C@@H]3O[C@]3(C)[C@@H](C)[C@H]3[C@H](Cc4ccccc4)NC(=O)[C@]32OC(=O)O/C=C/[C@@](C)(O)C1=O`, the Potency entry in assay [1], in assay [2], in assay [4], in assay [5], in assay [7] and in assay [8] was “inactive” in each case. The Potency entry in the assay with C33A, in the assay with CASKI, in the assay with Es-2 and in the assay with OV90 was “inactive” each time. Moreover, the Potency was 632 nM (active) in assay [3]; 632 nM (active) in the assay on CRL-7250; 399 nM (active) in the assay with HEK293; 796 nM (active) in the assay on HaCat; 2510 nM (active) in the assay with PA-1; 3160 nM (active) with Tov112D. The outcome in assay [6] is “inactive [at 25.7 µM]”.
For `COc1cc2c(c(OC)c1OC)-c1ccc(SC)c(=O)cc1[C@@H](NC(C)=O)CC2`, the Potency entry (in [1]; in assay [2]; in assay [4]; in assay [5]; in assay [7]; with CASKI) was “inactive” each time. The Potency in assay [3] was 4.6 nM (active); in assay [8] it was 19000 nM (active); with CRL-7250, 9.2 nM (active); in the assay with HEK293 it was 8.2 nM (active). The max response with HaCat was 4.59%.
Take `C[C@H]1CCC/C=C/C2C[C@H](O)C[C@H]2[C@H](O)/C=C/C(=O)O1` (some centres undefined): the Potency result in assay [1], in [2], in [4], in [5], in assay [7] and in [8] was “inactive” each time. Moreover, the Potency in assay [3] is 163 nM (active) and 332 nM (active); with CRL-7250, 51.7 nM (active); with HEK293, 580 nM (active); in the assay on HaCat, 184 nM (active); with NIH3T3 it was 5170 nM (active); with C33A, 631 nM (active). In addition, the Potency is 1000 nM (active) in the assay with CASKI; 316 nM (active) in the assay with Es-2; 891 nM (active) in the assay with Hek293T; 316 nM (active) with OV90; 316 nM (active) with PA-1; 1000 nM (active) in the assay on Tov-21-G. Also, the Potency in the assay on Tov112D was 891 nM (active). Further, in assay [6], the outcome was inactive.
Turning to `COC(=O)[C@]12CCCC(C)(C)C1CCc1cc(C(C)C)c(O)c(O)c12` (some centres undefined), the Potency in assay [1] is 14100 nM (active); in assay [8], 18600 nM (active). The Potency entry (in [2]; in [3]; in [4]; in [5]; in the assay with C33A; in the assay on CASKI) was “inactive” in each case. Moreover, the Potency result in the assay on Es-2, in the assay with Hek293T, in the assay on OV90, in the assay on PA-1, in the assay with Tov-21-G and in the assay on Tov112D was “inactive” in each case. Also, the compound was called inactive (in assay [6]; in the assay on HaCat). Moreover, the max response in the assay on CRL-7250 was -0.302%; in the assay with HEK293, 3.53%; in the assay on NIH3T3, 2.35%.
